Drawing on PubChem BioAssay (EPA / NIEHS), this text covers outcome and AC50 for 4 compounds.

SMILES strings stand for the structures. Inconclusive results are not listed. The source made the active and inactive calls. How the source made its calls, unless noted: active means hit-call score of the fitted dose curve at least 0.9, where 1 is the maximum; inactive means score below 0.9.

In assay [1] the target is Paired box protein Pax-6 (Homo sapiens) (UniProt P26367). Nature of the assay: ATG_Pax6_CIS: Attagene CIS-FACTORIAL HepG2 Assay for human Paired Box 6 (PAX6) (AID 2282956). The note with it: HepG2 CIS-FACTORIAL PAX6 reporter transcription, RNA readout; actives raise or lower the signal. In a few lines: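 HepG2 cells transiently transfected with cis-promoter-driven multiplexed reporter units sensing endogenous transcription factor activity; 24 h chemical exposure. Reporter mRNA quantified by RT-PCR, 6-FAM labelling, HpaI digestion and capillary electrophoresis; bidirectional fit versus DMSO baseline.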
Sequence of Paired box protein Pax-6 (Homo sapiens) (P26367 whole entry, looked up): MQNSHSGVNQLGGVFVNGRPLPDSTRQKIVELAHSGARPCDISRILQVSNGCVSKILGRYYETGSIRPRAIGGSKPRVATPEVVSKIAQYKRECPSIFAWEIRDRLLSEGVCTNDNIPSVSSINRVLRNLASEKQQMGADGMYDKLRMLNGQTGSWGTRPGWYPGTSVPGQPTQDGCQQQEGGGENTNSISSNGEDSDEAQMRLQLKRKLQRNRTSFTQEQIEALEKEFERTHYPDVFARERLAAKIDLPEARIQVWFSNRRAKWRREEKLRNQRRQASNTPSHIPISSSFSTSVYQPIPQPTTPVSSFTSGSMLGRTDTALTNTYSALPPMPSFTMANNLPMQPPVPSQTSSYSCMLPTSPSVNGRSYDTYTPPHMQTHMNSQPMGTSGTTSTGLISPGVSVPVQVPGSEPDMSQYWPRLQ

A short description of assay [2]: ATG_PXRE_CIS: Attagene CIS-FACTORIAL HepG2 Assay for human Pregnane X Receptor Element (PXRE) (AID 2282957). The settings on record: HepG2 Attagene CIS-FACTORIAL PXRE reporter, mRNA; actives raise or lower the signal. The gist of the method:
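Transfect HepG2 with MRTUs (cis promoter elements); dose chemical, incubate 24 h; isolate RNA, RT with oligo(dT), PCR, 6-FAM label, HpaI cut, CE. Gain/loss fit vs DMSO.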

Assay [3] is described as follows: ATG_RORE_CIS: Attagene CIS-FACTORIAL HepG2 Assay for human RAR-related Orphan Receptor Element (RORE) (AID 2282959). The note with it: HepG2 Attagene cis-factorial RORE reporter, mRNA; actives raise or lower the signal. In a few lines:
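HepG2 cells carrying transiently transfected cis-regulated reporter units; RORE-driven reporter mRNA quantified 24 h post-dosing by RT-PCR, 6-FAM primer extension, HpaI digestion and capillary electrophoresis. Bidirectional fit versus DMSO.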

Assay [4] addresses Transcription factor Sp1 (Homo sapiens) (UniProt P08047). Nature of the assay: ATG_Sp1_CIS: Attagene CIS-FACTORIAL HepG2 Assay for human Specificity Protein 1 (Sp1) (AID 2282961). The note with it: HepG2 Sp1 cis-reporter transcription, actives raise or lower the signal. In a few lines:
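HepG2 cells transiently transfected with multiplexed cis-regulated reporter constructs, chemical exposure 24 h. Reporter mRNA quantified by RT-PCR with capillary electrophoresis; bidirectional fit relative to DMSO.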

Assay [5] is described as follows: ATG_SREBP_CIS: Attagene CIS-FACTORIAL HepG2 Assay for human Sterol Regulatory Element Binding (SREBP) (AID 2282962). The settings on record: HepG2 Attagene cis-factorial SREBP reporter, mRNA; actives raise or lower the signal. The gist of the method:
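HepG2 cells transiently transfected with multiplexed cis-promoter reporter units sensing endogenous transcription factors; reporter mRNA measured 24 h after dosing by RT-PCR, 6-FAM labeling, HpaI digestion and capillary electrophoresis. Bidirectional fit versus DMSO.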

Assay [6] deals with Signal transducer and activator of transcription 3 (Homo sapiens) (UniProt P40763). Nature of the assay: ATG_STAT3_CIS: Attagene CIS-FACTORIAL HepG2 Assay for human Signal Transducer and Activator of Transcription 3 (STAT3) (AID 2282963). The settings on record: HepG2, Attagene cis-factorial STAT3 reporter transcription; actives raise or lower the signal. The gist of the method:
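Endogenous STAT3-responsive cis-element activity was read in transiently transfected HepG2 cells after 24 h treatment. Reporter transcripts were quantified via RT-PCR and capillary electrophoresis, with DMSO as negative control and bidirectional curve fitting.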

Assay [7] can be described thus: ATG_TA_CIS: Attagene CIS-FACTORIAL HepG2 Assay for human TA Basal Promoter (AID 2282964). The settings on record: HepG2 Attagene CIS-factorial TA basal promoter reporter; actives raise or lower the signal. The gist of the method:
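Fluorescence from labelled RT-PCR reporter fragments, separated by capillary electrophoresis, gives the signal. Cells: HepG2 transiently carrying multiple reporter units, 24 h chemical dosing. Gain or loss relative to DMSO.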

Assay [8] is described as follows: ATG_TCF_b_cat_CIS: Attagene CIS-FACTORIAL HepG2 Assay for human T-Cell-Factor with beta-catenin (TCF/b-cat) (AID 2282965). The settings on record: HepG2 TCF/beta-catenin cis-reporter transcription, actives raise or lower the signal. The gist of the method: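 Endogenous TCF/LEF activity read as reporter transcript level via RT-PCR and capillary electrophoresis fluorescence in transfected HepG2, 24 h exposure; gain or loss of signal fitted against DMSO controls.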

A short description of assay [9]: ATG_TAL_CIS: Attagene CIS-FACTORIAL HepG2 Assay for human TAL Basal Promoter (AID 2282966).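 Further: background control endpoint measuring basal TAL promoter reporter mRNA not a specific factor.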 The settings on record: HepG2 Attagene cis-factorial TAL promoter reporter; actives raise or lower the signal. The gist of the method:
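Fluorescence of labelled reporter cDNA fragments, resolved by capillary electrophoresis, gave the readout. Human HepG2 liver cells carried transiently transfected cis-element reporter units and were treated for 24 hours; activity was fitted bidirectionally against DMSO.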

Assay [10] in a line: ATG_TGFb_CIS: Attagene CIS-FACTORIAL HepG2 Assay for human Transforming Growth Factor (TGF) (AID 2282967). The settings on record: HepG2 Attagene CIS TGFb reporter, mRNA transcription; actives raise or lower the signal. In a few lines: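 Bidirectional fitting relative to DMSO gave the endpoint. Underlying data: reporter mRNA from HepG2 cells carrying transiently transfected cis-regulated reporter constructs, harvested 24 h after dosing and analyzed by RT-PCR and capillary electrophoresis.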

The nature of assay [11]: ATG_VDRE_CIS: Attagene CIS-FACTORIAL HepG2 Assay for human Vitamin D Receptor Element (VDRE) (AID 2282968). The note with it: HepG2 VDRE cis-reporter transcription, actives raise or lower the signal. The gist of the method: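 Reporter mRNA induction, quantified by capillary electrophoresis of fluorescently labelled RT-PCR products, was read 24 h after dosing HepG2 cells carrying transiently transfected cis-regulated reporter units; gain or loss relative to DMSO.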

Assay [12] addresses Estrogen receptor (Homo sapiens) (UniProt P03372). Nature of the assay: ATG_ERa_TRANS: Attagene TRANS-FACTORIAL HepG2 Assay for human Estrogen Receptor alpha (ERa) (AID 2282970; active means hit-call score of the fitted dose curve at least 0.9, where 1 is the maximum). The settings on record: HepG2 Attagene TRANS ERa GAL4 reporter, mRNA. The gist of the method:
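Human liver HepG2, transient transfection of multiple GAL4-UAS reporter units; TRANS format (exogenous NR-Gal4 chimera). 24 h dosing. Readout: reporter mRNA, RT-PCR, 6-FAM primer extension, HpaI digest, capillary electrophoresis. Positive direction vs DMSO.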

Assay [13] addresses Steroid hormone receptor ERR1 (Homo sapiens) (UniProt P11474). Briefly: ATG_ERRa_TRANS: Attagene TRANS-FACTORIAL HepG2 Assay for human Estrogen-Related Receptor alpha (ERRa) (AID 2282971; active means hit-call score of the fitted dose curve at least 0.9, where 1 is the maximum). The settings on record: HepG2 Attagene TRANS reporter, ERRa transactivation. The gist of the method:
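Reporter transcript induction was quantified by RT-PCR and capillary electrophoresis of FAM-labelled, HpaI-cut products after 24 h treatment of HepG2 cells carrying transiently transfected GAL4-UAS reporter units and an exogenous ERRa-Gal4 fusion; activity scored as increase over DMSO.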

Assay [14] deals with X-box-binding protein 1 (Homo sapiens) (UniProt P17861). Briefly: ATG_Xbp1_CIS: Attagene CIS-FACTORIAL HepG2 Assay for human X-box Binding Protein 1 (XBP1) (AID 2282972). The note with it: HepG2 XBP1 cis-element reporter, Attagene multiplex; actives raise or lower the signal. In a few lines:
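HepG2 cells transiently transfected with multiple cis-element reporter units report endogenous TF activity; 24 h exposure, then reporter mRNA measured by RT-PCR, 6-FAM labelling, HpaI digestion and capillary electrophoresis. Bidirectional fitting versus DMSO.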

The nature of assay [15]: ATG_PPRE_CIS: Attagene CIS-FACTORIAL HepG2 Assay for human Peroxisome Proliferator-activated Response Element (PPRE) (AID 2282958). The note with it: HepG2 PPRE cis-element reporter, Attagene transcription factor profiling; actives raise or lower the signal. In a few lines:
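HepG2 cells are transiently transfected with multiplexed cis-promoter reporter units to report endogenous PPAR activity. After 24 h dosing, reporter mRNA is read by RT-PCR and capillary electrophoresis. Fitting is bidirectional against DMSO.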

The nature of assay [16]: ATG_Sox_CIS: Attagene CIS-FACTORIAL HepG2 Assay for human SRY-box transcription factor (SOX) (AID 2282960). The settings on record: HepG2 Attagene cis-factorial SOX reporter, mRNA; actives raise or lower the signal. The gist of the method: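 HepG2 cells transiently transfected with multiple cis-regulated reporter units, then dosed for 24 h. Reporter mRNA quantified by RT-PCR, fluorescent labelling, HpaI digestion and capillary electrophoresis; bidirectional fit versus DMSO.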

The target in assay [17] is Nuclear receptor subfamily 1 group I member 3 (Homo sapiens) (UniProt Q14994). Nature of the assay: ATG_CAR_TRANS: Attagene TRANS-FACTORIAL HepG2 Assay for human Constitutive Androstane Receptor (CAR) (AID 2282969; active means hit-call score of the fitted dose curve at least 0.9, where 1 is the maximum;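 further: activators raise reporter mRNA above DMSO so AC50 marks induction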). The settings on record: HepG2 Attagene TRANS-FACTORIAL CAR reporter. In a few lines:
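Readout is reporter mRNA induction, quantified by fluorescent primer extension and capillary electrophoresis after RT-PCR. Cells were HepG2 transiently carrying chimeric NR-Gal4 constructs with GAL4-UAS reporters, treated for 24 h; activity scored upward from DMSO.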

In assay [18] the target is Androgen receptor (Homo sapiens) (UniProt P10275). Nature of the assay: ATG_AR_TRANS: Attagene TRANS-FACTORIAL HepG2 Assay for human Androgen Receptor (AR) (AID 2282973; active means hit-call score of the fitted dose curve at least 0.9, where 1 is the maximum). The settings on record: HepG2 Attagene TRANS-FACTORIAL AR reporter transcription. In a few lines: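 Steps: transfect HepG2 with multiple GAL4-UAS reporter transcription units (TRANS format, exogenous NR-Gal4 protein); dose 24 h; isolate RNA, reverse-transcribe, PCR-amplify, FAM-label, HpaI-digest; resolve by capillary electrophoresis. Positive direction vs DMSO.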
Sequence of Androgen receptor (Homo sapiens) (P10275 whole entry, looked up, the tested form may be a part): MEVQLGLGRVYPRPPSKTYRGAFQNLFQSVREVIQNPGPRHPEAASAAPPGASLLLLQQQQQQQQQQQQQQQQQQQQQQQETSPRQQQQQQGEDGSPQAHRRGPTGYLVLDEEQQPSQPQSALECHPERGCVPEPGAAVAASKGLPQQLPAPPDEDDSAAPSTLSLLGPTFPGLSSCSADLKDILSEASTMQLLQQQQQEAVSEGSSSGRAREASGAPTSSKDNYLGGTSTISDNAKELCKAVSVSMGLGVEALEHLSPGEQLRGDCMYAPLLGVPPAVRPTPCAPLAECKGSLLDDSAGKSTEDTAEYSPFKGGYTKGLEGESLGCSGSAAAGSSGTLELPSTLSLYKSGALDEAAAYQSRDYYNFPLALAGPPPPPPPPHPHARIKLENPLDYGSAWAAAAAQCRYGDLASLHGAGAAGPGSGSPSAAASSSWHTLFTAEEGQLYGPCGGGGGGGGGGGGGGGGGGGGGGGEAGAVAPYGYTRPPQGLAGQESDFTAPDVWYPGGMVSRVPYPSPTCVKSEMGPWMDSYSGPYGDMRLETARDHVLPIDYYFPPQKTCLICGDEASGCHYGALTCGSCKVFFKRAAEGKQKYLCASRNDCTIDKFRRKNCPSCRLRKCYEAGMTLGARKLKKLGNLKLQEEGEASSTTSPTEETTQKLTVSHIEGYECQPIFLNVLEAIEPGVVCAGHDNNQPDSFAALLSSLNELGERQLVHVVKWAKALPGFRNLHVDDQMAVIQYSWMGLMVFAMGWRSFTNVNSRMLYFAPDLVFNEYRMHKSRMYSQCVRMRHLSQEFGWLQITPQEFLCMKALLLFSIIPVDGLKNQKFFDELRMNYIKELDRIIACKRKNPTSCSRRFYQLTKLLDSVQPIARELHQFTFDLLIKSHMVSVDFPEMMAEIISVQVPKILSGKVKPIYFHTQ

Sequence of Steroid hormone receptor ERR1 (Homo sapiens) (P11474 whole entry, looked up, the tested form may be a part): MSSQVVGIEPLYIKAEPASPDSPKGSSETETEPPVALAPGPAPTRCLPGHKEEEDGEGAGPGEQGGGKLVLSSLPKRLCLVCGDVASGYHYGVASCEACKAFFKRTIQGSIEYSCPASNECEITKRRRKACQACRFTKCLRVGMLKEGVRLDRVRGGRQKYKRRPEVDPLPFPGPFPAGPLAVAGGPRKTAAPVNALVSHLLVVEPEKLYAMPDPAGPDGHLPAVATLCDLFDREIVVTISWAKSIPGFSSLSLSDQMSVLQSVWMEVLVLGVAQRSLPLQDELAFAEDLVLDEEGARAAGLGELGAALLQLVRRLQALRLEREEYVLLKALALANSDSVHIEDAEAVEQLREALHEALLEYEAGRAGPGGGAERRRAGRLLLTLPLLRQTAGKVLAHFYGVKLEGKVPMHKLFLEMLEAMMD
Sequence of Signal transducer and activator of transcription 3 (Homo sapiens) (P40763 whole entry, looked up): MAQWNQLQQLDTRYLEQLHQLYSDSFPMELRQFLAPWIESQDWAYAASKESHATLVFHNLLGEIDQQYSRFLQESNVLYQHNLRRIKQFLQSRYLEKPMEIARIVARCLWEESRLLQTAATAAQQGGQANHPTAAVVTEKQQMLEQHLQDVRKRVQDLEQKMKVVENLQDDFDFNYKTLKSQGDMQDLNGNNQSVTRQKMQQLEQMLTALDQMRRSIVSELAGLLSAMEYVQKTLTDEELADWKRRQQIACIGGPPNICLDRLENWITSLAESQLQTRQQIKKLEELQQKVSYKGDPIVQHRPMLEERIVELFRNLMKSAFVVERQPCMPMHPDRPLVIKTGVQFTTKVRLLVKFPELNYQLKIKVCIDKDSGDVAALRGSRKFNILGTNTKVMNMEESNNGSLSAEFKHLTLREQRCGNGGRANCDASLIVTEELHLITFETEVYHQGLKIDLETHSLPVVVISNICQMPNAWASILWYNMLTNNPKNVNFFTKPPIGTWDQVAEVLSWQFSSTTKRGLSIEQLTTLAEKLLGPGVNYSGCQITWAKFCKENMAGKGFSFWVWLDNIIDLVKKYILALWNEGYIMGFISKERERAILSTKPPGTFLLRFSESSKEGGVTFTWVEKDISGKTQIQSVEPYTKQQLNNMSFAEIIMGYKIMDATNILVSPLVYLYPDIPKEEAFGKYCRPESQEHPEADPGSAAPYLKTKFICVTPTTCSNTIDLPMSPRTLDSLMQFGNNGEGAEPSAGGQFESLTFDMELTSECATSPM
Sequence of X-box-binding protein 1 (Homo sapiens) (P17861 whole entry, looked up): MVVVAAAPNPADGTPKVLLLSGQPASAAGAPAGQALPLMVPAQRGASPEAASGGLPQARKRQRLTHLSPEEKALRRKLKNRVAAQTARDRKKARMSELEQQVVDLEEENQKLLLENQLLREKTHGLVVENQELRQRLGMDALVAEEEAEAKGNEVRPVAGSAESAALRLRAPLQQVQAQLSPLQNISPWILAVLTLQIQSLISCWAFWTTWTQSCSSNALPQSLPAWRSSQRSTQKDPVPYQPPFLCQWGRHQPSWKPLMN
Sequence of Transcription factor Sp1 (Homo sapiens) (P08047 whole entry, looked up): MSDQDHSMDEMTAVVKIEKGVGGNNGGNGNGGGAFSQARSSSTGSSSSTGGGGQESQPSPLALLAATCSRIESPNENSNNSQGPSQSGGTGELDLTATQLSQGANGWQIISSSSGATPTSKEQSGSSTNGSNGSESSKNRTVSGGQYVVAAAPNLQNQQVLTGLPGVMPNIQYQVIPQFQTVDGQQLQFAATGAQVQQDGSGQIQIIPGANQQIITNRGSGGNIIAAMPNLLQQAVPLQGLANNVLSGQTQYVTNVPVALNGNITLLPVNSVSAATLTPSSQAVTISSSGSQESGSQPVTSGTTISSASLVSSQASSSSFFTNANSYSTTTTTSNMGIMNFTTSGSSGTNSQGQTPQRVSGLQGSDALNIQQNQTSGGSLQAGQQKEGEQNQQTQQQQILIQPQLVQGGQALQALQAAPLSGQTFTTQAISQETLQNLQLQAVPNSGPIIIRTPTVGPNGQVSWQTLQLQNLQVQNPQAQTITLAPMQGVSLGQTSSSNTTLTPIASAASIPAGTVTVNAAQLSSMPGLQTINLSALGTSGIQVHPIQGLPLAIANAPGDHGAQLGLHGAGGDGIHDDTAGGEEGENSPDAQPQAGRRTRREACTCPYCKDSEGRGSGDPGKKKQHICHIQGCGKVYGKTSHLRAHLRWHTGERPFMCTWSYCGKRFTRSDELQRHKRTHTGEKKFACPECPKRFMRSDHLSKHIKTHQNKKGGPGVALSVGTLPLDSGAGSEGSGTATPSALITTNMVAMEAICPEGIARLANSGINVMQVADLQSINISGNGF
Sequence of Estrogen receptor (Homo sapiens) (P03372 whole entry, looked up, the tested form may be a part): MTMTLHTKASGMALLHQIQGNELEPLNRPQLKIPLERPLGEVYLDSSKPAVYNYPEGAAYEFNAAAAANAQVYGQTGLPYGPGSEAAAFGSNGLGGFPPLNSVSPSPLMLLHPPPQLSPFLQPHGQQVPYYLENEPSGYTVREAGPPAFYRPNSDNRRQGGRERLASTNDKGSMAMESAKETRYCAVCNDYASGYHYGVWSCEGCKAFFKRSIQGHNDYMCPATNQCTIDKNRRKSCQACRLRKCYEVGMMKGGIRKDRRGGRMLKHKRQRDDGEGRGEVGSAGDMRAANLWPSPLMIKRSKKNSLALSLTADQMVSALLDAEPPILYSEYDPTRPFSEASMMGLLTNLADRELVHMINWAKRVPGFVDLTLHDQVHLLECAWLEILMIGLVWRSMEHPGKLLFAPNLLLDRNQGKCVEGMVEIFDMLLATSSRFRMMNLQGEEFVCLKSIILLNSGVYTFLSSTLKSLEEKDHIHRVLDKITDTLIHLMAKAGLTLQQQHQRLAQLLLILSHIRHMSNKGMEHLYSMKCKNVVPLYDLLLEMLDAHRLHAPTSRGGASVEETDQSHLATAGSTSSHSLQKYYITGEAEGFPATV
Sequence of Nuclear receptor subfamily 1 group I member 3 (Homo sapiens) (Q14994 whole entry, looked up, the tested form may be a part): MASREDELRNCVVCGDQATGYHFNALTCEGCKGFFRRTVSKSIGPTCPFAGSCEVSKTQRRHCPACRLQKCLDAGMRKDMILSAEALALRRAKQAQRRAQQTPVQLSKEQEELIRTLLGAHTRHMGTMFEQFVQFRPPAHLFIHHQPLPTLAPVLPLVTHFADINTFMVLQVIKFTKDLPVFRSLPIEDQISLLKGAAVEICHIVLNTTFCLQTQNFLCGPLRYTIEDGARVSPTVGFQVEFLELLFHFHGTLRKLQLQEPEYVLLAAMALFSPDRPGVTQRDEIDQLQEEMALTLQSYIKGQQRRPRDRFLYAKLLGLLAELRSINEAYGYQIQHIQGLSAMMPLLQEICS

On to `CCC(C)(C)c1ccc(O)cc1`, for which the compound was classed as inactive in assay [1], in [3], in assay [4], in assay [6], in assay [7] and in assay [8]. The result in assay [9], in [10], in assay [11], in assay [13] and in [14] was inactive. For the same compound, the AC50 is 9.13 µM (active) in [2], 20 µM (active) in assay [5] and 2.25 µM (active) in assay [12].
`COCCOCCO`: the compound was called inactive in assay [1], in assay [2], in assay [15], in assay [3], in [16] and in assay [4]. Besides, the call in assay [5], in assay [6], in assay [7], in [8], in assay [9] and in assay [10] was inactive. The result in assay [11], in assay [17], in assay [13] and in assay [14] was inactive.
As for `CC(C)(C)c1ccc(O)cc1`, the AC50 in assay [1] is 174 µM (active); in [2], 26 µM (active); in assay [4], 175 µM (active); in [5], 26.8 µM (active); in assay [8], 148 µM (active); in [14], 171 µM (active). Further, the result in assay [3], in assay [6], in assay [7], in assay [9] and in assay [10] was inactive.
For the compound `O=C(O)C(F)(F)OC(F)(F)C(F)(F)OC(F)(F)C(=O)O`, the outcome in assay [1], in assay [2], in assay [15], in [3], in [16] and in assay [4] was inactive. The result in [5], in assay [6], in assay [7], in assay [8], in assay [9] and in assay [10] was inactive. Moreover, the result in assay [11], in assay [12], in [13], in [14] and in [18] was inactive.
